Screening data (PubChem BioAssay)
Rows were chosen to be rich in hits. Some 5.9% of all compounds tested hit in one or more screens of this group.
GALK inhibitor: galactokinase (human) inhibition; P51570; Purified GALK, Kinase-Glo residual ATP luminescence; Potency, µM (highest dose often 57.5 µM), for inactives: at the top dose activity change, negative = inhibition, most hits filed as inhibitors; 270,000 compounds, 0.007% hits; AID 1868; also: potency is read from the fitted curve at half-maximal effect
Target sequence (P51570 whole entry, looked up): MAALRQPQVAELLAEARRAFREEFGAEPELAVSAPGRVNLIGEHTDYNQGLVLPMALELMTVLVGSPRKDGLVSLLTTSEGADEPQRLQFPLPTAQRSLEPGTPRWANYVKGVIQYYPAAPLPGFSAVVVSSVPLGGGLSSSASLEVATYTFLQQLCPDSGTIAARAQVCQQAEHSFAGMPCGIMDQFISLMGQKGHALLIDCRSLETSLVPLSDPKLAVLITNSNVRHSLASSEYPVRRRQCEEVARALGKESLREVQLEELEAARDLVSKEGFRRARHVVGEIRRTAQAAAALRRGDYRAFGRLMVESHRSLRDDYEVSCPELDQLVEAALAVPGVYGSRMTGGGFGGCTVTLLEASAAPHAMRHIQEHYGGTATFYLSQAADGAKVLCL
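Kinase-Glo Plus luminescence measured ATP left after a 1 h room-temperature reaction. The reaction used 5 nM GALK, 100 uM galactose and 35 uM ATP at pH 8.0 (20 mM HEPES, 5 mM MgCl2, 60 mM NaCl, 1 mM DTT, 0.01% BSA).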
rTrxR1 inhibitor: blocks rat thioredoxin reductase 1; O89049; recombinant rTrxR1, NADPH fluorescence consumption, selenite substrate; Potency, µM (highest dose often 114 µM), for inactives: top-dose activity change, negative = inhibition, usual class: inhibitors; 390,000 compounds, 1% hits; AID 588453; also: potency is read from the fitted curve at half-maximal effect; nearly all actives have a fitted effect of over 65% in size
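Rat TrxR1 (90 nM in the dispensed reagent) was pre-reduced with 400 uM NADPH for 5 min at room temperature, then incubated with compound for 15 min. After 400 uM selenite was added, NADPH fluorescence (Ex 340/Em 450 nm) was followed for 8 min.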
Gal4-VP16 FLuc: inhibits Gal4-VP16 luciferase reporter, ROR gamma counter-screen; AID 2546; 310,000 compounds, 3.5% hits; Potency, µM (highest dose often 53.6 µM), inactives show at the top dose activity, negative = inhibition, most hits filed as inhibitors; Drosophila S2 Gal4-VP16 UAS-luciferase, luminescence, 20 h;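 also: Gal4-VP16 expression switched on by copper sulfate through the metallothionein promoter; potency is read from the fitted curve at half-maximal effect; nearly all actives have a fitted effect of over 50% in size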
Coupling enz: inhibits coupling enzyme system, counter-screen for aldolase hits; coupling enzyme system counterscreen, AmpLite Red fluorescence; activity change, negative = inhibition, % at 58.2 µM, hits read low; 290,000 compounds, 0.67% hits; AID 2472; in the data active = activity change below about -30%
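First, compound is pin-transferred into glyceraldehyde-3-phosphate coupling-enzyme reagent at 57.5 uM final and held 10 min at RT. Next, substrate, coupling system and AmpLite Red are added. After 20 min RT, fluorescence (525/598 nm) is read.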
RORg inh: blocks mouse ROR gamma transcriptional activity. P51450. Drosophila S2 Gal4-RORgamma UAS-luciferase reporter, 20 h. Potency, µM (highest dose often 53.6 µM), inactives show at the top dose activity change, negative = inhibition, usual class: inhibitors. 310,000 compounds, 5.4% hits. AID 2551; also: potency is read from the fitted curve at half-maximal effect; nearly all actives have a fitted effect of over 60% in size
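Compounds are pin-transferred onto Drosophila Schneider cells expressing a copper-inducible Gal4–ROR gamma transactivation domain fusion. After 1 hr, copper sulfate is added to 700 uM final; luciferase is read 20 hr later.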
TrxR1 substrate: rat thioredoxin reductase 1 substrate activity. purified TrxR1 substrate turnover, NADPH consumption readout. Potency, µM (highest dose often 114 µM), for inactives: at the top dose activity change, negative = substrate turnover. 390,000 compounds, 0.01% hits; also: potency is read from the fitted curve at half-maximal effect; nearly all actives have a fitted effect of over 50% in size
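Rat TrxR1, dispensed at 90 nM, was prereduced with 400 uM NADPH (final) for 5 min at ~22 deg C, then incubated with compound 15 min before 400 uM selenite. A first-read NADPH fluorescence drop versus no-compound background flagged substrates.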
The depositor's hits bear a star; ? = inconclusive; . = no result shown; [ ] = dose if it differs, or a comment. Unless noted, calls follow the shape of the dose curve; as a rule, active = well fitted curve in the direction sought with a large enough effect; inconclusive = small, poorly fitted or top-dose-only effect, or another doubt; inactive = no such curve, though single readings can be large; an effect the other way counts as inactive or inconclusive. % is scaled to controls: 0 for no effect and ±100 for the full control effect.

SMILES	GALK inhibitor	rTrxR1 inhibitor	Gal4-VP16 FLuc	Coupling enz	RORg inh	TrxR1 substrate
O=C(N/N=C/c1ccccc1)c1n[nH]c2c1CCCC2	1%	19%[57.1 µM]	-28%	2	?	3%[57.1 µM]
CCCN1CNC(=S)N(c2ccccc2OCC)C1	1%	-7%	?	3	10µM*	-8%
CSc1ccccc1NC(=S)NC1CCCC1	-1%	-3%	7.1µM*	-2	6.3µM*	8%
Cc1ccnc(NC(=O)/C=C/c2ccccc2[N+](=O)[O-])c1	1%	.	-12%	1	-27%	.
COc1ccc(-c2csc3ncnc(N4CCN(C(=O)c5ccco5)CC4)c23)cc1	.	56µM*	.	.	.	9%
COC(=O)c1ccc(CC(=O)c2c(C)cc(O)cc2O)o1	5%	-12%[57.1 µM]	?	-13	11µM*	24%[57.1 µM]
CCN1CCN(S(=O)(=O)c2ccc(OC)c3ccccc23)CC1	-2%	3%	-2%	0	27%	1%
S=c1[nH]nc(-c2ccccn2)n1/N=C/c1ccco1	5%	-17%[57.1 µM]	0%	4	-24%	2%[57.1 µM]
Cn1ncc(Br)c1C(=O)NC(=S)N1CCN(c2ccccn2)CC1	2%	-20%	11µM*	0	6.3µM*	-5%
Cc1nnsc1C(=O)NC1CCCc2c1cnn2-c1ccccc1F (stereo not given)	3%	8%	10µM*	.	17%	0%
CC(=O)Nc1c(NC(C)C)c2ccccc2oc1=O	-1%	-8%[57.1 µM]	-5%	0	2%	-7%[57.1 µM]
O=[N+]([O-])c1ccc(Cl)c(/C=N/N2CCN(c3ccccc3)CC2)c1	-4%	24%[57.1 µM]	-16%	6	1%	0%[57.1 µM]
C/C(=C\C(=O)c1ccccc1)Nc1ccc(Br)c(Cl)c1	-2%	-19%	-2%	.	-52%	-1%
COC(=O)[C@@]1(Cc2ccccc2)[C@H]2c3cc(C(=O)N(C)C)n(Cc4nc5ccccc5[nH]4)c3C[C@H]2CN1C(=O)c1ccccc1	.	.	3%	0	-14%	.
Cc1cc(=O)[nH]c(-n2nc(C)c(Oc3ccccc3O)c2C)n1	0%	12%[57.1 µM]	11µM*	-1	4.5µM*	12%[57.1 µM]
O=C(Nc1cccc(C(F)(F)F)c1)c1noc2c1CCc1ccccc1-2	.	-6%	.	.	.	-7%
CCOc1cc(CN2CCN(C(=O)c3ccco3)CC2)ccc1OC	3%	-6%	-11%	-4	0%	-2%
CC1CCN(C(c2ccccc2)c2nnnn2C(C)(C)C)CC1 (stereo not given)	-2%	3%[57.1 µM]	3.2µM*	-8	?	-11%
O=C(Cc1ccccc1)Nc1nnc(-c2ccccc2)o1	.	15%	3.5µM*	0	1.1µM*	8%
COc1cccc(/C=C/C(=O)Nc2ccc(N3CCOCC3)cc2)c1OC	-2%	2%	-17%	0	-5%	-2%
COc1ccc(/C=C(/NC(=O)c2ccccc2)C(=O)N/N=C/c2cccs2)cc1OC	-1%	1%[57.1 µM]	-22%	3	?	-6%[57.1 µM]
O=C(c1ccc(Cl)cc1)C(CN1CCCCC1)c1ccccc1 (stereo not given)	3%	25µM*	?	1	?	4%
Oc1cccc(-c2nnc(-c3cccc(O)c3)nn2)c1	.	3%[11.4 µM]	.	.	.	-4%[11.4 µM]
Cc1ccc2c(CC(=O)N(Cc3ccc(Cl)cc3)Cc3ccco3)coc2c1	.	50µM*	.	.	.	-12%
Cc1cc(C)nc(/N=C(\N)Nc2cccc([N+](=O)[O-])c2)n1	0%	4%	-4%	-1	-10%	3%
SMILES	GALK inhibitor	rTrxR1 inhibitor	Gal4-VP16 FLuc	Coupling enz	RORg inh	TrxR1 substrate
CCCN1Cc2cccc(C(=O)Nc3cc(C)cc(C)c3)c2C1=O	.	29%	.	.	.	-3%
N#C/C(=C\c1cc(O)c(O)c(O)c1)C(N)=O	2%	-17%	-12%	-49*	26%	-20%
O=C(c1ccc2c(=O)n(C3CCCC3)c(=S)[nH]c2c1)N1CCc2ccccc21	0%	17%	3.2µM*	4	1µM*	7%
O=C(NC(=S)NCc1ccccc1)c1cccs1	6%	-7%	7.9µM*	.	5µM*	-4%
O/N=C(/c1ccc(Cl)cc1)C1CC1c1ccccc1 (stereo not given)	10%	0%	2%	0	-2%	-6%
Cc1ccc(C(=O)NC(=S)Nc2cccc3nsnc23)cc1	-3%	-18%	26%	-29	-18%	-3%
COCCNc1nc(CSc2ccccc2)nc2sc(C)c(C)c12	2%	8%[57.1 µM]	?	1	11µM*	2%[57.1 µM]
S=C(NCCc1ccccc1)NC1CCC(NC(=S)NCCc2ccccc2)CC1 (stereo not given)	-3%	11%	0%	-2	-3%	2%
COc1ccc(/C=C2/SC(=O)N(CCC(=O)Nc3ccc(S(=O)(=O)Nc4nccs4)cc3)C2=O)cc1	0%	-6%	-9%	2	32%	-6%
CCN(CC(=O)NCc1ccc(F)cc1)Cc1nc2ccccc2c(=O)[nH]1	5%	-18%	10µM*	0	4µM*	-3%
COC(=O)c1cc(=O)n(Cc2ccc3c(c2)OCO3)c(=Nc2ccc(F)c(Cl)c2)s1	-1%	14%[57.1 µM]	-3%	4	-16%	-7%
O=C(NC(=S)Nc1cc(C(F)(F)F)ccc1Cl)c1ccccc1	2%	-5%	?	0	2.5µM*	-3%
O=C(CSc1nc2ccccc2s1)NNC(=S)Nc1ccccc1	0%	?	4.5µM*	6	1µM*	2%
O=C(N/N=C(\c1ccccc1)c1ccccn1)c1ccccc1Cl	8%	4%[57.1 µM]	1.1µM*	-1	0.71µM*	4%[57.1 µM]
c1cc(N2CCCC2)ccc1C(c1nnnn1C1CCCCC1)N1CCOCC1 (stereo not given)	1%	7.1µM*	-2%	-3	0%	6%[57.1 µM]
CCCCSCc1nc2ccccn2c1Br	10%	8%	-5%	1	11µM*	7%
FC(F)(F)c1ccccc1NC(=S)N/N=C1\CC2CC=CC12 (stereo not given)	6%	-1%[57.1 µM]	14µM*	-5	0.5µM*	4%[57.1 µM]
CNC(=S)NCCc1ccc(OC)cc1	4%	4%[57.1 µM]	6%	2	?	9%[57.1 µM]
COCCNc1ccc(N2C(=O)C3CCCCC3C2=O)cc1[N+](=O)[O-] (stereo not given)	-1%	4%	-8%	-2	18%	1%
CCCOc1ccc(CSc2nc3ccccc3[nH]2)cc1	4%	9%	6.3µM*	3	?	6%
Cc1cccc(NC(=S)N/N=C/c2cccc(O)c2)c1C	-3%	-20%	14µM*	1	4.5µM*	-10%
CSc1ccccc1C(=O)Nc1ccc(S(=O)(=O)NC2=NCCCCC2)cc1	.	23%	.	.	.	1%
COc1cc(C2C(C#N)=C(N)N(c3ccc(F)cc3)C3=C2S(=O)(=O)CC3)ccc1O (stereo not given)	-2%	11µM*	6%	-10	11%	7%
CC(=O)NC(=C(Cl)Cl)S(=O)(=O)c1ccccc1	-2%	?	?	0	13µM*	-5%
